Measured values: PubChem BioAssay AID720504 (National Center for Advancing Translational Sciences (NCATS), 2013)
The campaign covered roughly 360,000 compounds. About 10,000 (2.8%) were called active. Inconclusive results (about 4%) are left out. The list comes from a sample in which actives are over-represented; it also holds similar structures and randomly drawn compounds. Unmarked numbers belong to inactive results. Calls come from the whole dose curve; as a rule, active = well fitted inhibition curve with a large enough effect; inconclusive = small, poorly fitted or top-dose-only effect; inactive = flat fitted curve, though single readings scatter.
% is set by controls: 0 for no effect and ±100 for the full control effect; potency is the fitted concentration of half-maximal effect.
Note: nearly all actives have a fitted effect of over 65% in size.
Throughout, for max response, negative = inhibition: series mostly up to about 57 µM.

These compounds were tested against Serine/threonine-protein kinase PLK1 (Homo sapiens) (UniProt P53350) (assay: qHTS for Inhibitors of PLK1-PDB (polo-like kinase 1 - polo-box domain): Primary Screen). Conditions: Plk1 PBD binding of FITC phosphopeptide, fluorescence polarization.
Chain of Serine/threonine-protein kinase PLK1 (Homo sapiens) (P53350 whole entry, looked up, the tested form may be a part): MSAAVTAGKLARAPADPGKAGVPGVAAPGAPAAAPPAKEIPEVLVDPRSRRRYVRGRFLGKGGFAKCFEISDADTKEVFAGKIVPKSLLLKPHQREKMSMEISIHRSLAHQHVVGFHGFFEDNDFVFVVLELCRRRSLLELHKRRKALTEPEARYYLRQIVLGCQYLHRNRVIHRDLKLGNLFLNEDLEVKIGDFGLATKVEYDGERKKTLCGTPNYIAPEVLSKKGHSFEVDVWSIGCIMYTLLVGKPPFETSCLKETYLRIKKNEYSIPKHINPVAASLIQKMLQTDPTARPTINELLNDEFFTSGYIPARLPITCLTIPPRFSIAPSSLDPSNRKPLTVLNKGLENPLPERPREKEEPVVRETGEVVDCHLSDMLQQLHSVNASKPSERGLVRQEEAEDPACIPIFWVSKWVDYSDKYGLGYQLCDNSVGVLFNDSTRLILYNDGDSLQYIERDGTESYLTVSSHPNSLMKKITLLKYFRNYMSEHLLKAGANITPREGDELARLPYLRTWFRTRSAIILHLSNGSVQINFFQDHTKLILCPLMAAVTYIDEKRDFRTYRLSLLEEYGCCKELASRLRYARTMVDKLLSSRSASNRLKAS
`O=C1NC[C@H](CCCCN2CCN(CCc3ccccc3)C(=O)C2=O)N(CC2CCCCC2)C1=O` gave a max response, negative = inhibition of -4.62%.
`CC(=O)Nc1cnc(-c2ccc(O)cc2C)cn1` gave a max response, negative = inhibition of -2.97%.
In the case of `COc1ccc(/C=C2/C(=O)N(c3ccccc3)N=C2C)c(OC)c1`, the Potency was 18.9 µM (active).
`C[C@H]1CN([C@@H](C)CO)C(=O)CCCn2cc(nn2)CO[C@@H]1CN(C)S(=O)(=O)c1ccccc1C#N` was tested, and the max response, negative = inhibition was -15.7%.
With `CCN(CC)S(=O)(=O)c1cccc(NC(=O)c2ccc(S(=O)(=O)N3CCCC3)cc2)c1` the max response, negative = inhibition was 2.45%.
Compound `O=C(CN1CCOCC1)Nc1cccc([N+](=O)[O-])c1` has a max response, negative = inhibition of -23.6%.
Compound `CCN1C(=O)C(CC(=O)Nc2cc(C)ccc2C)SC1=Nc1ccc(S(N)(=O)=O)cc1` (stereo unspecified) has a max response, negative = inhibition of -2.89%.
`CN(C)c1nc(Nc2ccc(Cl)c(Cl)c2)nc(N(C)C)n1` was tested, and the Potency was 2.99 µM (active).
Compound `C[C@@H]1CN([C@@H](C)CO)C(=O)c2c(c3ccccc3n2C)-c2ccccc2CO[C@H]1CN(C)C(=O)C1CC1` has a max response, negative = inhibition of -5.93%.
`Cc1cc2nc(-c3ccc(F)cc3)c(Cc3ccsc3)n2c(C)c1Br` was tested, and the max response, negative = inhibition was -4.34%.
With `C=CCC[C@H](CCCCC)OC(=O)/C=C/[C@H](O)[C@@H](O)C[C@@H](O)CC=C` the max response, negative = inhibition was -13.7%.
`Cc1ccc(-c2nn(-c3ccccc3)cc2/C=C2\SC(=S)N(CCCCCC(=O)O)C2=O)o1` gave a max response, negative = inhibition of 165%.
For `C#CCN1C(=O)C(O)(CC(=O)c2cc(OC)ccc2OC)c2ccccc21` (stereo unspecified), the max response, negative = inhibition was -9.34%.
`Cc1ccc(C(=O)NCCc2nnc(SCC(=O)Nc3cccc(C(=O)O)c3)n2C)cc1` was tested, and the max response, negative = inhibition was 1.64%.
In the case of `CCCCN1C(=O)C(CC(=O)NCc2cccs2)CC(C(=O)N2CCOCC2)=C1C` (stereo unspecified), the max response, negative = inhibition was 5.78%.
Work on `COc1ccc(C(=O)NCc2nnc(SCC(=O)NC3=NCCS3)n2C)cc1` yielded a max response, negative = inhibition of -0.0324%.
In the case of `CC(C)CCN1CCN(Cc2ccc(C(F)(F)F)cc2)CC1CCO` (stereo unspecified), the max response, negative = inhibition was 4.35%.
`CC(Sc1nnc2c(n1)C1CCC2(C)C1(C)C)C(=O)Nc1ccccc1` (stereo unspecified) gave a max response, negative = inhibition of 1.59%.
For `Nc1ccc(C(=O)N2CCN(S(=O)(=O)c3ccc(Cl)cc3)CC2)cc1[N+](=O)[O-]`, the max response, negative = inhibition was -9.21%.
`COc1ccc(N2CCN(C(=O)c3cccs3)CC2)cc1` was tested, and the max response, negative = inhibition was 0.204%.
`Cc1sc2ccccc2c1CNC[C@H]1O[C@@H](n2ccc(=O)[nH]c2=O)[C@H](O)[C@@H]1O` was tested, and the max response, negative = inhibition was 2.69%.
With `CC1=C(C(=O)N2CCOCC2)CC(CC(=O)NCCCN(C)C)C(=O)N1Cc1ccc(C(C)(C)C)cc1` (stereo unspecified) the max response, negative = inhibition was -2.35%.
In the case of `CCn1c(Cc2ccccc2)nnc1SCc1nc2ccccc2c(=O)[nH]1`, the max response, negative = inhibition was -5.5%.
`CC(C)Oc1ccc(Cc2n[nH]c(=S)n2Cc2ccccc2)cc1Cl` was tested, and the Potency was 16.8 µM (active).
In the case of `O=C(C1Cc2ccccc2CN1C(=O)c1ccco1)N1CCN(c2ccccc2)CC1` (stereo unspecified), the max response, negative = inhibition was -14.9%.
Compound `CC(C)(C)OC(=O)N1CCN(C(=O)c2[nH]c(C(F)(F)F)nc2-c2ccccc2)CC1` has a max response, negative = inhibition of 1.58%.
`COc1cccc(-n2nc(C(=O)N3CCN(Cc4ccccc4)CC3)c3ccccc3c2=O)c1` was tested, and the Potency was 29.9 µM (active).
`COc1ccc(CS(=O)/C(Cl)=C(/Cl)C(=O)Nc2ccc(OC)nc2)cc1` (stereo unspecified) was tested, and the Potency was 2.67 µM (active).
With `OCC[C@H]1C[C@@H](O)[C@H](O)[C@]2(OCCCc3ccccc32)O1` the max response, negative = inhibition was -6.7%.
For `COc1ccc(C(=O)CSc2n[nH]c(N)n2)cc1`, the Potency was 26.7 µM (active).
`C[C@H](CO)N1C[C@H](C)[C@@H](CN(C)C(=O)c2cccc(F)c2)Oc2cc(-c3cncnc3)ccc2S1(=O)=O` showed a max response, negative = inhibition of -2.44%.
With `O=C(CCCN1CCc2[nH]c3ccc(F)cc3c2C1)c1ccc(F)cc1` the max response, negative = inhibition was -6.15%.
Compound `Cc1c(C#N)c(NC(=O)c2ccccc2)n(Cc2ccccc2)c1C` has a max response, negative = inhibition of -4.49%.
In the case of `CCn1c(SCC(=O)Nc2nc(C)cs2)nnc1C(C)NC(=O)c1ccccc1` (stereo unspecified), the Potency was 29.9 µM (active).
Compound `O=C(C1CCCO1)N1CCN(C(=O)C23CC4CC(CC(C4)C2)C3)CC1` (stereo unspecified) has a max response, negative = inhibition of -0.452%.
With `NC(c1ccccc1)c1csc(NC(=O)Nc2cccc(C(F)(F)F)c2)n1` (stereo unspecified) the max response, negative = inhibition was -4.96%.
With `CN(C)S(=O)(=O)c1cccc(-c2nn(-c3ccccc3)cc2/C=C2\SC(=S)N(CC(=O)O)C2=O)c1` the Potency was 26.7 µM (active).
`COC(=O)[C@@]12C[C@@H](CC(=O)NCCCCc3ccccc3)C(=O)N(CCc3ccc(OC)c(OC)c3)C1=CCC(C)(C)C2` was tested, and the max response, negative = inhibition was -6.86%.
In the case of `CCOc1ccccc1NC(=S)C(=C([O-])c1ccc2c(c1)OCCO2)[n+]1ccc(CC)cc1`, the Potency was 26.7 µM (active).
`Cc1sc(NC(=O)c2ccc3ncsc3c2)c(C(N)=O)c1C` showed a max response, negative = inhibition of -11%.
`Cc1ccccc1Cn1c(C)c(C(=O)NCc2cccc(C(F)(F)F)c2)sc1=O` gave a max response, negative = inhibition of -4.46%.
`O=C(COC(=O)c1ccccc1)Nc1cccc(S(=O)(=O)N2CCOCC2)c1` was tested, and the max response, negative = inhibition was 10.6%.
In the case of `Cn1ncc([N+](=O)[O-])c1C(=O)Nc1cc(Cl)ccc1Cl`, the max response, negative = inhibition was -6.39%.
In the case of `CC(C)C[C@H]1CNC(=S)N1C[C@H]1CCCN1C[C@H](Cc1ccc(O)cc1)N1C[C@H](Cc2ccc(O)cc2)N(CC2CCCCC2)C1=S`, the max response, negative = inhibition was 1.95%.
With `O=C1Nc2ccc(Br)cc2/C1=N/N=C/C1=C(N2CCOCC2)C(=C\c2ccccc2)/CC1` the max response, negative = inhibition was -6.57%.
In the case of `CNS(=O)(=O)c1ccc(NC(=O)C2CC(=O)N(c3ccc(Cl)cc3)C2)cc1` (stereo unspecified), the Potency was 26.7 µM (active).
